High-throughput results as filed in PubChem.
DT40 TDP1 CPT: growth inhibition of DT40 Tdp1-/-;hTDP1 cells with camptothecin (screen for TDP1 inhibitors); chicken DT40 Tdp1-/-;hTDP1 cells + 20 nM CPT, ATP luminescence, 48 h; Potency, µM (highest dose often 46.2 µM), without a hit: top-dose activity change, negative = growth inhibition, usual class: inhibitors; 420,000 compounds, 12% hits; AID 686979; also: nearly all actives have a fitted effect of over 55% in size
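Chicken DT40 Tdp1-/- cells complemented with human TDP1, 400 cells/well, exposed to compounds plus 20 nM camptothecin for at least 48 h at 37 C; viability read as ATP content by CellTiter-Glo luminescence.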
VP16 counter: inhibits Gal4-VP16 luciferase reporter, ROR gamma counter-screen; AID 2546; Potency, µM (doses to about 53.6 µM), for inactives: top-dose activity, negative = inhibition, actives largely listed as inhibitors; Drosophila S2 Gal4-VP16 UAS-luciferase, luminescence, 20 h; 310,000 compounds, 3.5% hits;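 also: Gal4-VP16 expression switched on by copper sulfate through the metallothionein promoter; nearly all actives have a fitted effect of over 50% in size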
DT40 TDP1 no CPT: qHTS for Inhibitors of human tyrosyl-DNA phosphodiesterase 1 (TDP1): qHTS in cells in absence of CPT | 420,000 compounds, 15% hits | DT40 Tdp1-/- hTDP1 cells, no CPT, ATP luminescence, 48 h | Potency, µM (titrated, usually from 46.2 µM), for the others: top-dose activity change, negative = growth inhibition, usual class: inhibitors; also: nearly all actives have a fitted effect of over 55% in size
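Seeded 400 DT40-hTDP1 cells/well (vehicle DMSO, no 20 nM CPT); pinned compounds; ≥48 hr at 37 °C; CellTiter-Glo luminescence as viability measure.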
TDP1 block: blocks human tyrosyl-DNA phosphodiesterase 1; Q9NUW8; recombinant TDP1, AlphaScreen DNA substrate cleavage; Potency, µM (top dose mostly 130 µM), for inactives: at the top dose activity change, negative = inhibition, usual class: inhibitors; 350,000 compounds, 0.28% hits; also: nearly all actives have a fitted effect of over 40% in size
Target sequence (Q9NUW8 whole entry, looked up): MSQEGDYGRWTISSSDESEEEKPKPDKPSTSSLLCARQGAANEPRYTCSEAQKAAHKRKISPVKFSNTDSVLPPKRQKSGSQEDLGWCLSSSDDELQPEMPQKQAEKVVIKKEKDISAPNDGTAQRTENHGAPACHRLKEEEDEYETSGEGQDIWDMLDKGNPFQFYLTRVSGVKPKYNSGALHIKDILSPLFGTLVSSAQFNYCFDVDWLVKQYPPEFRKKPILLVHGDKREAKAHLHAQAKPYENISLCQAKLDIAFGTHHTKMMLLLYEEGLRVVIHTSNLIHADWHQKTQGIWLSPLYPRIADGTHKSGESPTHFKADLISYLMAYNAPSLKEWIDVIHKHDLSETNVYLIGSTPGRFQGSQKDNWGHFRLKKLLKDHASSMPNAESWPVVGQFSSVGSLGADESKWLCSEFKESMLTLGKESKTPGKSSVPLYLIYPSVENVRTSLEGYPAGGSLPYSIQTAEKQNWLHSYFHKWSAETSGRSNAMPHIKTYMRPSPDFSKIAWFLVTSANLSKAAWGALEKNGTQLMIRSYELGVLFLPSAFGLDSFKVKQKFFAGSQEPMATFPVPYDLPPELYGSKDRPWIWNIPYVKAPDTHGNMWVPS
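Signal: AlphaScreen proximity between streptavidin donor and anti-FITC acceptor beads on intact substrate. Reaction: Tdp1 1 nM, substrate 15 nM final, 5 min RT after 15 min compound preincubation.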
RORgamma inh: blocks mouse ROR gamma transcriptional activity. P51450. Drosophila S2 Gal4-RORgamma UAS-luciferase reporter, 20 h. Potency, µM (top dose mostly 53.6 µM), without a hit: at the highest dose activity change, negative = inhibition, most hits filed as inhibitors. 310,000 compounds, 5.4% hits. AID 2551; also: nearly all actives have a fitted effect of over 60% in size
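Drosophila S2 cells stably expressing Gal4-DBD/mouse RORγ fusion under metallothionein promoter plus UAS-luciferase; compound 1 h, then 700 uM CuSO4 induction for 20 h at ambient temperature; inhibition read as reduced luminescence.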
An asterisk follows results filed as active; [ ] = remark or other dose. An excerpt weighted towards active compounds, which were near 19% of everything screened. Calls follow the shape of the dose curve; as a rule, active = well fitted curve in the direction sought with a large enough effect; inconclusive = small, poorly fitted or top-dose-only effect, or another doubt; inactive = no such curve, though single readings can be large; an effect the other way counts as inactive or inconclusive. % is scaled to controls: 0 for no effect and ±100 for the full control effect; potency is read from the fitted curve at half-maximal effect.

For CCN(CC)C(=O)c1cccc(-c2csc(C(C)(O)c3ccc(F)c(F)c3)n2)c1 (centres undefined) the results were DT40 TDP1 CPT inconclusive and DT40 TDP1 no CPT 20.6µM*.
For O=C(NNc1ccccc1Br)C(O)(c1cccc(C(F)(F)F)c1)c1cccc(C(F)(F)F)c1 the results were DT40 TDP1 CPT 29.1µM*, VP16 counter inconclusive, DT40 TDP1 no CPT 14.6µM*, TDP1 block 5.1% and RORgamma inh 23.2%.
For CC(=O)c1ccc(N2CCN(C(=S)Nc3ccccc3)CC2)cc1 the results were DT40 TDP1 CPT inconclusive, VP16 counter -25.3%, DT40 TDP1 no CPT 20.6µM*, TDP1 block 0.0% and RORgamma inh inconclusive.
Screening Cc1ccccc1-n1c(=O)c2c3c(sc2n2cnnc12)CCCC3 returned DT40 TDP1 CPT 14.6µM* and DT40 TDP1 no CPT 16.4µM*.
For COc1ccc(C)cc1S(=O)(=O)Nc1ccc2c(c1)N(C(C)=O)CCC2 the results were DT40 TDP1 CPT 25.9µM*, DT40 TDP1 no CPT 16.4µM* and TDP1 block -0.1%.
`Cc1cccc(OCC(=O)Nc2cccc3cccnc23)c1C` gave TDP1 block -2.1%.
`COc1ccccc1-c1cncnc1Nc1ccccc1` gave DT40 TDP1 CPT inconclusive, VP16 counter 5.2%, DT40 TDP1 no CPT -4.6% and RORgamma inh -22.4%.
CN(Cc1ccccn1)C(=O)c1cc(COc2ccc(F)c(F)c2)on1 was read as DT40 TDP1 CPT 18.4µM* and DT40 TDP1 no CPT inconclusive.
For Cc1ccc(CSCC(=O)N2CCN(c3ccc(F)cc3)CC2)cc1 the results were DT40 TDP1 CPT 25.9µM*, VP16 counter -3.2%, DT40 TDP1 no CPT 23.1µM*, TDP1 block 7.8% and RORgamma inh 21.8%.
Cc1cccc2sc(N(Cc3cccnc3)C(=O)CCS(=O)(=O)c3ccccc3)nc12 was read as DT40 TDP1 CPT 2.91µM*, DT40 TDP1 no CPT 3.26µM* and TDP1 block 2.6%.
`C/C(=N\NC(=O)c1c(Cl)cnn1C)c1ccc(NC(=O)c2ccncc2)cc1` gave DT40 TDP1 CPT inconclusive, VP16 counter 29.1%, DT40 TDP1 no CPT 20.6µM*, TDP1 block 0.0% and RORgamma inh -8.6%.
Screening CCCCN(CC)CCNC(=O)CCC(=O)Nc1ccc2nc(N3CCN(C)CC3)cc(C)c2c1 returned DT40 TDP1 CPT -0.1%, VP16 counter -9.1%[10 µM], DT40 TDP1 no CPT 2.2%, TDP1 block 2.6% and RORgamma inh inconclusive.
O=C(N[C@H]1CCC(=O)N(CCSc2ccc(Br)cc2)CC1)OCc1ccccc1 was read as DT40 TDP1 CPT 14.6µM*, DT40 TDP1 no CPT 16.4µM* and TDP1 block 0.1%.
Screening COc1ccc(-c2oc(=O)c3cc(OC)c(OC)cc3c2-c2ccc3c(c2)OCO3)cc1 returned DT40 TDP1 CPT 16.4µM*, DT40 TDP1 no CPT 18.4µM* and TDP1 block -0.9%.
Screening CCOC(=O)c1ccc(NC(=O)c2nc[nH]c2C(=O)N[C@H](C)c2ccccc2)cc1 returned DT40 TDP1 CPT inconclusive, VP16 counter 7.08µM*, DT40 TDP1 no CPT inconclusive, TDP1 block 6.2% and RORgamma inh 2.82µM*.
For Cc1ccccc1-c1nnnn1C1CCS(=O)(=O)C1 (centres undefined) the results were DT40 TDP1 CPT -21.4%, VP16 counter -4.6%, DT40 TDP1 no CPT 21.7%, TDP1 block 8.2% and RORgamma inh 2.0%.
C/[N+]([O-])=C1\Cc2ccccc2C1=O was read as DT40 TDP1 CPT 2.9%, VP16 counter 10.0%, DT40 TDP1 no CPT -3.7%, TDP1 block -4.8% and RORgamma inh -7.5%.
For O=C1/C(=C\c2ccncc2)SC(=S)N1C1CCCCC1 the results were DT40 TDP1 CPT inconclusive, VP16 counter -3.5%, DT40 TDP1 no CPT inconclusive, TDP1 block 5.3% and RORgamma inh -30.7%.
Screening CCOC(=O)Cn1ccc(NC(=O)c2ccc(F)cc2)n1 returned DT40 TDP1 CPT inconclusive, VP16 counter 7.7%, DT40 TDP1 no CPT -22.6% and RORgamma inh -1.9%.
